# According to paper PMC7862700, “An all-to-all approach to the identification of sequence-specific readers for epigenetic DNA modifications on cytosine”:
# What was measured:
# Assay in all cases: DAPPL (digital affinity profiling via proximity ligation, sequencing); 10 mM Tris-HCl pH 7.5, 50 mM NaCl, 1 mM DTT, 4% glycerol, room temperature, 30 min; GST-TFs on glutathione beads, 16-mer random dsDNA library, 0.1% formaldehyde crosslink after washing; high values mean tight binding
# Conditions in all cases: protein: recombinant; tags: N-terminal GST; dsDNA, one strand shown
# [1] = target: T1, FLI1 (Homo sapiens, UniProt Q01543 1-452)
# T1 sequence: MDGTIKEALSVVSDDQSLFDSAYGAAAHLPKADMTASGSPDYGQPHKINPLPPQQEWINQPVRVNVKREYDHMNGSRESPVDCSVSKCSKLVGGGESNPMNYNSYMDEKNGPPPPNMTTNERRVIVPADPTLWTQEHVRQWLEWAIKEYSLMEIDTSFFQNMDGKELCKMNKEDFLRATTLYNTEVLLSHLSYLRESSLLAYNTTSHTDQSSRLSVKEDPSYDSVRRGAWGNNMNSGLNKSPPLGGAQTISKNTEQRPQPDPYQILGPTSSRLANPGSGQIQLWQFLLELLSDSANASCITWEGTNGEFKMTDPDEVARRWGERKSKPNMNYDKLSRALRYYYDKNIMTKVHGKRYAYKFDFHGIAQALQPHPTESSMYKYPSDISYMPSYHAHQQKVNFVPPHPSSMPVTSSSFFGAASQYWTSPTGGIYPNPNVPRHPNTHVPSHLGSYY
# Summary of the method: (§1)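 Human transcription factors were made in yeast as GST fusions, captured on glutathione beads and barcoded with DNA. With a tag-only sample included, the pool was incubated with 200 nmole of a random double-stranded 16-mer DNA library in Tris/NaCl/DTT/glycerol buffer at room temperature for 30 min, then crosslinked with 0.1% formaldehyde after washing, ligated by proximity, amplified and sequenced. For binding signal, each hexamer's read frequency for a factor is divided by its frequency for the tag-only sample.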
# [2] = target: T2, ELK1 (Homo sapiens, UniProt P19419 1-428)
# T2 sequence: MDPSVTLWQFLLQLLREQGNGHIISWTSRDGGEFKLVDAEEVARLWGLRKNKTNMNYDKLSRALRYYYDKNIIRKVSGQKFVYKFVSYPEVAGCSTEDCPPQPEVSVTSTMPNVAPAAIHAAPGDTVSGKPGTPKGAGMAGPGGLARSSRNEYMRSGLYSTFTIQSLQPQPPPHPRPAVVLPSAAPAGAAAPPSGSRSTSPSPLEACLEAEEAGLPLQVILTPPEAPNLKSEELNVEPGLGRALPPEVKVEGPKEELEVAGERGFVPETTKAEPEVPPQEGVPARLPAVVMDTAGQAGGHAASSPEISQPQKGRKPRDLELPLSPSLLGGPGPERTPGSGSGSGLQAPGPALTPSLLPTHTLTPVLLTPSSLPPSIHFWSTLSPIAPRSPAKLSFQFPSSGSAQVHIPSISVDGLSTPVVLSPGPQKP
# Summary of the method: as §1
# [3] = target: T3, GABPA (Homo sapiens, UniProt Q06546 1-454)
# T3 sequence: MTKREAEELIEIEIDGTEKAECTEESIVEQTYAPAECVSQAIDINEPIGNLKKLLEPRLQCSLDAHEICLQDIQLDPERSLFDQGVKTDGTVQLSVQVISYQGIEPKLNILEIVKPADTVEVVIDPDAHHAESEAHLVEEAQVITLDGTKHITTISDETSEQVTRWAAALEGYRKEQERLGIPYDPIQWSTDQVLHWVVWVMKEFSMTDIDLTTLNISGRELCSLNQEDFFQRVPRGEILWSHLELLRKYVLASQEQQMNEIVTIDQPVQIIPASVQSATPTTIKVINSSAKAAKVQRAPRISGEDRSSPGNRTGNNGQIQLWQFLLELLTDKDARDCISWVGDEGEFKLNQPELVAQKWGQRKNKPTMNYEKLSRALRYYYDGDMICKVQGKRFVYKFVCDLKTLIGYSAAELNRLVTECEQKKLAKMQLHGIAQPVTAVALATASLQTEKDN
# Summary of the method: as §1
# [4] = target: ELF1 (Homo sapiens, UniProt P32519 1-619)
# ELF1, sequence (P32519 whole entry): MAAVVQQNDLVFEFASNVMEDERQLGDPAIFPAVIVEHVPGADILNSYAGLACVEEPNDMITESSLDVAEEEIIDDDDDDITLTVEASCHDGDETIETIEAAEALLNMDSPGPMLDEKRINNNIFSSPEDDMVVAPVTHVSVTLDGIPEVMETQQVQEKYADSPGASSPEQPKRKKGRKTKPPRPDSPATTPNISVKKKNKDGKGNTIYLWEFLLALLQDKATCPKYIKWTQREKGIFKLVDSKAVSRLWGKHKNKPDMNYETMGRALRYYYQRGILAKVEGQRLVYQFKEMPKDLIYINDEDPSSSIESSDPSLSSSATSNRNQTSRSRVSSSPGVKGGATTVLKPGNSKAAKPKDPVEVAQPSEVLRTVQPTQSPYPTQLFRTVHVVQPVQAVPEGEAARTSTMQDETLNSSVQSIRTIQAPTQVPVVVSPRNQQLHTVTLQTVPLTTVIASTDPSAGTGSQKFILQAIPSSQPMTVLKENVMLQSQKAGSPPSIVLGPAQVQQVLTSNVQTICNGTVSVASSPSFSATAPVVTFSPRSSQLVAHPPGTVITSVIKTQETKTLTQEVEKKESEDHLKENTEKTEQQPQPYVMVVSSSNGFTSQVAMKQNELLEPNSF
# Summary of the method: as §1
# [5] = target: T4, EHF (Homo sapiens, UniProt Q9NZC4 1-300)
# T4 sequence: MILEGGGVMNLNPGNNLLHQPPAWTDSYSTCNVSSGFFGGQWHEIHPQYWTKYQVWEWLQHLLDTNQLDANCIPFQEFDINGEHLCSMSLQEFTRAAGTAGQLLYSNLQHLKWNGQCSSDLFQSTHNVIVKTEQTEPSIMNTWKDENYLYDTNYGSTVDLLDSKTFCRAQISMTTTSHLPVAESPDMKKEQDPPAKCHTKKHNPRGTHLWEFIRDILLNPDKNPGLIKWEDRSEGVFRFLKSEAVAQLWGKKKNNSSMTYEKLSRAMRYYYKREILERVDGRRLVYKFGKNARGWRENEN
# Summary of the method: as §1
# [6] = target: T5, ELK3 (Homo sapiens, UniProt P41970 1-407)
# T5 sequence: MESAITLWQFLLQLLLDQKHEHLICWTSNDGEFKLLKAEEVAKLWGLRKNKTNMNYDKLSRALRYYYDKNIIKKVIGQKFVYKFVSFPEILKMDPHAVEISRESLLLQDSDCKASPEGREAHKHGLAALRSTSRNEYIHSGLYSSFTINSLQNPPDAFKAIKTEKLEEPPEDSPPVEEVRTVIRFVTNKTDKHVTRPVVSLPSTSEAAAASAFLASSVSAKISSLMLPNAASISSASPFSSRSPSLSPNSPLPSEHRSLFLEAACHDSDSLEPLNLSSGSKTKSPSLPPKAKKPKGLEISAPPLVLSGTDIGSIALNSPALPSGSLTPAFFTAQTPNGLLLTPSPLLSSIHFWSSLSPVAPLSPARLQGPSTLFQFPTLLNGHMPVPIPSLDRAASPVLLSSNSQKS
# Summary of the method: as §1
# [7] = target: ELF4 (Homo sapiens, UniProt Q99607 1-663)
# ELF4, sequence (Q99607 whole entry): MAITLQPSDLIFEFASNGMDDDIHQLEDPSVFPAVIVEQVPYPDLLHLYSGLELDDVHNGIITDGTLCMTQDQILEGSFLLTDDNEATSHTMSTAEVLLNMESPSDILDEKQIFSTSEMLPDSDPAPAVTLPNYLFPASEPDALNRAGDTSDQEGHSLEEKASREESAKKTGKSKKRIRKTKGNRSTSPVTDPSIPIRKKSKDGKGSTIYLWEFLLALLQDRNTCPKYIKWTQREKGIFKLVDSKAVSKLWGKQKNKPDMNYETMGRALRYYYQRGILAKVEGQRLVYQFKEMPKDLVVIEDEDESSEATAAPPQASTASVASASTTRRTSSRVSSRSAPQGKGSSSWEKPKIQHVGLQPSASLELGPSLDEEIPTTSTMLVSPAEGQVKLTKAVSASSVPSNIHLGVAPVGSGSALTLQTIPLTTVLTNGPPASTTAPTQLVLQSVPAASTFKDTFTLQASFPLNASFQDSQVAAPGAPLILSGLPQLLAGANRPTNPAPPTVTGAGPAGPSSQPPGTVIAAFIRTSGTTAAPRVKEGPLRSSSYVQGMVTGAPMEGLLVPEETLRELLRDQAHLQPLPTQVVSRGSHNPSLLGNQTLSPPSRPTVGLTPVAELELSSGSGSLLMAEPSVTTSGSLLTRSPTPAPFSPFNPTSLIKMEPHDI
# Summary of the method: as §1
# [8] = target: T6, ELK4 (Homo sapiens, UniProt P28324-2 1-405)
# T6 sequence: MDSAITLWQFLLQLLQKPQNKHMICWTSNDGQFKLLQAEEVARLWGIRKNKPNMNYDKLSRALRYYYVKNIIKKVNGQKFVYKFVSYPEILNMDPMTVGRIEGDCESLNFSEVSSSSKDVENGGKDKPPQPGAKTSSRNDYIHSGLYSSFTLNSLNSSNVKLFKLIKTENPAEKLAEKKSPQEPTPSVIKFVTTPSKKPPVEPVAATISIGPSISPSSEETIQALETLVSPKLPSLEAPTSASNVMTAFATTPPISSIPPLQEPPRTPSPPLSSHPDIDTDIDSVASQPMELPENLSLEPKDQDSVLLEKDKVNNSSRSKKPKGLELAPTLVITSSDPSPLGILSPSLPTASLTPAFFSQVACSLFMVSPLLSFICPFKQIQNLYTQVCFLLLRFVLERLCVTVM
# Summary of the method: as §1
# [9] = target: T7, ERF (Homo sapiens, UniProt P50548 1-548)
# T7 sequence: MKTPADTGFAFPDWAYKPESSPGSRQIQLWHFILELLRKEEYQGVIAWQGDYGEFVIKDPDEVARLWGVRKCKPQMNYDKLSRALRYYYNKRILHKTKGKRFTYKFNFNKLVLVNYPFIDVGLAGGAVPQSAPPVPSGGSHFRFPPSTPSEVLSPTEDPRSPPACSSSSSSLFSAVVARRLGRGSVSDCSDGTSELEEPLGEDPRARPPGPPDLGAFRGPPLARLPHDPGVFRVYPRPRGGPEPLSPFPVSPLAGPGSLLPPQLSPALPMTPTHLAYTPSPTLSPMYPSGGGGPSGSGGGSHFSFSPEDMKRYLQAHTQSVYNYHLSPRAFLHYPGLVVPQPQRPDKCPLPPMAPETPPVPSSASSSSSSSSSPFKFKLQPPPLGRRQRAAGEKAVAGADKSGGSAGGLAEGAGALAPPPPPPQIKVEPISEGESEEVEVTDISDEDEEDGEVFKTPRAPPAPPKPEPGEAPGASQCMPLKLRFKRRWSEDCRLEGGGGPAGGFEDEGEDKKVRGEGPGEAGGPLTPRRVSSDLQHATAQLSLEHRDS
# Summary of the method: as §1
# [10] = target: T8, ETV3L (Homo sapiens, UniProt Q6ZN32 1-361)
# T8 sequence: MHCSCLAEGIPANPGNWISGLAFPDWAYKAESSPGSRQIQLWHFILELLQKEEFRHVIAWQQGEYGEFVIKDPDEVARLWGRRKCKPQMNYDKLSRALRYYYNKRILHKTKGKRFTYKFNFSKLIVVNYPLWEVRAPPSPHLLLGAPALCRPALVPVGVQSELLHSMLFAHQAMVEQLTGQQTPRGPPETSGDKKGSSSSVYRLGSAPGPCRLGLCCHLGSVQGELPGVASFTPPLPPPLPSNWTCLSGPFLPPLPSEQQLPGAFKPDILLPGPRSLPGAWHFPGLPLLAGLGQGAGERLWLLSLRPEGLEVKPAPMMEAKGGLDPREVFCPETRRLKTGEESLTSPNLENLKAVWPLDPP
# Summary of the method: as §1
# [11] = target: T9, ETS2 (Homo sapiens, UniProt P15036 1-469)
# T9 sequence: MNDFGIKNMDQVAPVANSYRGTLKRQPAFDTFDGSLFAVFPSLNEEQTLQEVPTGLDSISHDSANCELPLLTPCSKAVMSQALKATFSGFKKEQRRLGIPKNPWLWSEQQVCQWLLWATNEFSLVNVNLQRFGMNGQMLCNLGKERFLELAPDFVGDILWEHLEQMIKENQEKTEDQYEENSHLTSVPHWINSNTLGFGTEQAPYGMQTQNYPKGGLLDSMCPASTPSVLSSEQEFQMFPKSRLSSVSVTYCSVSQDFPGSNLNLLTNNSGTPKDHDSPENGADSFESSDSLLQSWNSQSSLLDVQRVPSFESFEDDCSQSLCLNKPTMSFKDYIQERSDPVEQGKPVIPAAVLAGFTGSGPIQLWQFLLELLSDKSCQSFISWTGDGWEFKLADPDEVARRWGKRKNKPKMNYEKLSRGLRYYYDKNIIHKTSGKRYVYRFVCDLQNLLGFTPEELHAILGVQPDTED
# Summary of the method: as §1
# [12] = target: T10, ETV3 (Homo sapiens, UniProt P41162-2 1-143)
# T10 sequence: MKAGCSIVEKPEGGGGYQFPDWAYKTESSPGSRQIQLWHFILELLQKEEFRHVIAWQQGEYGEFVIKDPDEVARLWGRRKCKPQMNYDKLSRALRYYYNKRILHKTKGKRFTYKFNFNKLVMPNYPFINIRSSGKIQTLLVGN
# Summary of the method: as §1
sequence,measurement,setting,value
GCCGCA,binding signal,[1],"1.01 fold enrichment (6-mer frequency, TF over GST control)"
same,binding signal,[2],"1.03 fold enrichment (6-mer frequency, TF over GST control)"
same,binding signal,[3],"1.02 fold enrichment (6-mer frequency, TF over GST control)"
same,binding signal,[4],"1.04 fold enrichment (6-mer frequency, TF over GST control)"
same,binding signal,[5],"1.04 fold enrichment (6-mer frequency, TF over GST control)"
same,binding signal,[6],"1.04 fold enrichment (6-mer frequency, TF over GST control)"
same,binding signal,[7],"1.04 fold enrichment (6-mer frequency, TF over GST control)"
same,binding signal,[8],"1.04 fold enrichment (6-mer frequency, TF over GST control)"
same,binding signal,[9],"1.07 fold enrichment (6-mer frequency, TF over GST control)"
same,binding signal,[10],"1.04 fold enrichment (6-mer frequency, TF over GST control)"
same,binding signal,[11],"1 fold enrichment (6-mer frequency, TF over GST control)"
same,binding signal,[12],"1 fold enrichment (6-mer frequency, TF over GST control)"
